Results: the supplement of paper PMC10037445
In all, about 2,900 compounds were measured (“NF-kB SEAP reporter activity, fold change vs agonist alone”: median about 0.99, highest 2% from about 2.6 on). The sample holds the highest values, similar compounds and a random draw of the others, so the mix is not that of the screen.

Experiments:
[1] = system: RAW-Dual; assay: NF-kB SEAP reporter activity, fold change vs agonist alone; higher = enhanced NF-kB activity; details: library stock concentration (final ~1000-fold dilution): 10 mM
Outline: (§1)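 Library stock was pin-tooled at 50 nL into 384-well plates of RAW-Dual macrophages (50,000 cells/well, DMEM), followed 1 h later by a PRR agonist, and the cells were kept at 37 °C, 5% CO2. Supernatant collected after 20 hours was read for IRF by QuantiLuc luminescence and for NF-κB by QuantiBlue absorbance at 620 nm. Reporter activity is fold change over agonist-alone wells, and a well counted as cytotoxic when its IncuCyte confluency was below 70% of agonist controls in both mask sets.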

[2] = system: RAW-Dual; assay: NF-kB SEAP reporter activity, fold change vs agonist alone; cytotoxicity flag (confluency mask): not cytotoxic; higher = enhanced NF-kB activity
Outline: as §1

[3] = system: RAW-Dual; assay: NF-kB SEAP reporter activity, fold change vs agonist alone; cytotoxicity flag (confluency mask): cytotoxic (confluency <70% of control); higher = enhanced NF-kB activity
Outline: as §1

[4] = cytotoxicity flag (confluency mask): not cytotoxic, agonist: Imiquimod (TLR7) […]
[5] = cytotoxicity flag (confluency mask): not cytotoxic, agonist: MPLA (TLR4) […]
[6] = agonist: ODN 1826 (TLR9) 0.5 ug/mL
[7] = agonist: Pam2CSK4 (TLR2/6) 0.1 ug/mL
[8] = agonist: Pam3CSK4 (TLR2/1) 0.1 ug/mL

CC(C)=CCCC(C)(OC1OC(CO)C(O)C(O)C1O)C1CCC2(C)C1C(O)CC1C3(C)CCC(OC4OC(CO)C(O)C(O)C4OC4OC(CO)C(O)C(O)C4O)C(C)(C)C3CCC12C (stereo not drawn)
NF-kB SEAP reporter activity [1, 4]: 1.01
NF-kB SEAP reporter activity [1, 5]: 1.02

CC(C)=CCCC(C)(OC1OC(CO)C(O)C(O)C1O)C1CCC2(C)C1C(O)CC1C3(C)CCC(OC4OC(CO)C(O)C(O)C4OC4OC(CO)C(O)C(O)C4O)C(C)(C)C3CCC12C (stereo not drawn) (library stock concentration (final ~1000-fold dilution): 10 mM)
NF-kB SEAP reporter activity ([2]; agonist: LPS (TLR4) 0.1 ug/mL): 0.838
NF-kB SEAP reporter activity [2, 6]: 1.11
NF-kB SEAP reporter activity [2, 7]: 0.899
NF-kB SEAP reporter activity [2, 8]: 1.02

CCCC(Nc1nc(-c2ccc(NC(=O)NCC)c(OC)c2)ncc1C)c1cccnc1 (stereo not drawn) (library stock concentration (final ~1000-fold dilution): 10 mM)
NF-kB SEAP reporter activity ([2]; agonist: LPS (TLR4) 0.1 ug/mL): 5.93
NF-kB SEAP reporter activity [2, 6]: 3.66
NF-kB SEAP reporter activity [2, 7]: 2.2
NF-kB SEAP reporter activity [2, 8]: 2.92

CCCC(Nc1nc(-c2ccc(NC(=O)NCC)c(OC)c2)ncc1C)c1cccnc1 (stereo not drawn)
NF-kB SEAP reporter activity [1, 4]: 2.63
NF-kB SEAP reporter activity [1, 5]: 2.57

O=C(/C=C/c1ccc(O)c(O)c1/C=C/c1ccc(O)c(O)c1)OC(Cc1ccc(O)c(O)c1)C(=O)O (stereo not drawn)
NF-kB SEAP reporter activity [1, 4]: 0.405
NF-kB SEAP reporter activity [1, 5]: 0.891

O=C(/C=C/c1ccc(O)c(O)c1/C=C/c1ccc(O)c(O)c1)OC(Cc1ccc(O)c(O)c1)C(=O)O (stereo not drawn) (library stock concentration (final ~1000-fold dilution): 10 mM)
NF-kB SEAP reporter activity ([2]; agonist: LPS (TLR4) 0.1 ug/mL): 1.09
NF-kB SEAP reporter activity [2, 6]: 0.836
NF-kB SEAP reporter activity [2, 7]: 0.837
NF-kB SEAP reporter activity [2, 8]: 0.289

CCn1c2ccccc2c2cc(CNCc3ccccc3OC)ccc21.Cl
NF-kB SEAP reporter activity ([1]; cytotoxicity flag (confluency mask): cytotoxic (confluency <70% of control), agonist: Imiquimod (TLR7) […]): 1.22
NF-kB SEAP reporter activity ([1]; cytotoxicity flag (confluency mask): cytotoxic (confluency <70% of control), agonist: MPLA (TLR4) […]): 1.37

CCn1c2ccccc2c2cc(CNCc3ccccc3OC)ccc21.Cl (library stock concentration (final ~1000-fold dilution): 10 mM)
NF-kB SEAP reporter activity ([3]; agonist: LPS (TLR4) 0.1 ug/mL): 1.06
NF-kB SEAP reporter activity [3, 6]: 0.394
NF-kB SEAP reporter activity [3, 7]: 0.659
NF-kB SEAP reporter activity [3, 8]: 0.641

CCn1c2ccccc2c2cc(-n3nncc3-c3ccccc3)ccc21 (library stock concentration (final ~1000-fold dilution): 10 mM)
NF-kB SEAP reporter activity ([2]; agonist: LPS (TLR4) 0.1 ug/mL): 3.15
NF-kB SEAP reporter activity [2, 6]: 1.82
NF-kB SEAP reporter activity [2, 7]: 1.81
NF-kB SEAP reporter activity [2, 8]: 2.79

CCn1c2ccccc2c2cc(-n3nncc3-c3ccccc3)ccc21
NF-kB SEAP reporter activity [1, 4]: 1.66
NF-kB SEAP reporter activity [1, 5]: 2.14

CC(=O)N1CCN(c2ccc(NC(=O)Cc3cnc(-c4ccnc(F)c4)c(C)c3)nc2)CC1
NF-kB SEAP reporter activity [1, 4]: 0.874
NF-kB SEAP reporter activity [1, 5]: 1

CC(=O)N1CCN(c2ccc(NC(=O)Cc3cnc(-c4ccnc(F)c4)c(C)c3)nc2)CC1 (library stock concentration (final ~1000-fold dilution): 10 mM)
NF-kB SEAP reporter activity ([2]; agonist: LPS (TLR4) 0.1 ug/mL): 0.956
NF-kB SEAP reporter activity [2, 6]: 0.965
NF-kB SEAP reporter activity [2, 7]: 0.991
NF-kB SEAP reporter activity [2, 8]: 1.03

CC(/C=C/C=C(\C)C(=O)OC1OC(COC2OC(CO)C(O)C(O)C2O)C(O)C(O)C1O)=C\C=C\C=C(C)\C=C\C=C(/C)C(=O)OC1OC(COC2OC(CO)C(O)C(O)C2O)C(O)C(O)C1O (stereo not drawn) (library stock concentration (final ~1000-fold dilution): 10 mM)
NF-kB SEAP reporter activity ([2]; agonist: LPS (TLR4) 0.1 ug/mL): 1.08
NF-kB SEAP reporter activity [2, 6]: 0.948
NF-kB SEAP reporter activity [2, 7]: 1.16
NF-kB SEAP reporter activity [2, 8]: 1.19

CC(/C=C/C=C(\C)C(=O)OC1OC(COC2OC(CO)C(O)C(O)C2O)C(O)C(O)C1O)=C\C=C\C=C(C)\C=C\C=C(/C)C(=O)OC1OC(COC2OC(CO)C(O)C(O)C2O)C(O)C(O)C1O (stereo not drawn)
NF-kB SEAP reporter activity [1, 4]: 0.915
NF-kB SEAP reporter activity [1, 5]: 1.03

Fc1ccc2[nH]ccc2c1-c1nc(N2CCOCC2)c2sc(CN3CCN(CC4CC4)CC3)cc2n1
NF-kB SEAP reporter activity [1, 4]: 0.944
NF-kB SEAP reporter activity [1, 5]: 1.25

O=C(CCNC(=O)c1ccc(OC(F)(F)F)cc1)NC1CCCc2ccccc21 (stereo not drawn)
NF-kB SEAP reporter activity [1, 4]: 1.66
NF-kB SEAP reporter activity [1, 5]: 1.13

COc1cc2c(cc1OC)CC(=O)N(CCCN(C)CC1Cc3cc(OC)c(OC)cc31)CC2.Cl (stereo not drawn) (library stock concentration (final ~1000-fold dilution): 10 mM)
NF-kB SEAP reporter activity ([2]; agonist: LPS (TLR4) 0.1 ug/mL): 1.3
NF-kB SEAP reporter activity [2, 6]: 0.895
NF-kB SEAP reporter activity [2, 7]: 0.867
NF-kB SEAP reporter activity [2, 8]: 1.1

Fc1ccc2[nH]ccc2c1-c1nc(N2CCOCC2)c2sc(CN3CCN(CC4CC4)CC3)cc2n1 (library stock concentration (final ~1000-fold dilution): 10 mM)
NF-kB SEAP reporter activity ([2]; agonist: LPS (TLR4) 0.1 ug/mL): 2.9
NF-kB SEAP reporter activity [2, 6]: 0.272
NF-kB SEAP reporter activity [2, 7]: 1.03
NF-kB SEAP reporter activity [2, 8]: 0.935

O=C(CCNC(=O)c1ccc(OC(F)(F)F)cc1)NC1CCCc2ccccc21 (stereo not drawn) (library stock concentration (final ~1000-fold dilution): 10 mM)
NF-kB SEAP reporter activity ([2]; agonist: LPS (TLR4) 0.1 ug/mL): 0.767
NF-kB SEAP reporter activity [2, 6]: 1.33
NF-kB SEAP reporter activity [2, 7]: 0.519
NF-kB SEAP reporter activity [2, 8]: 0.68

COc1cc2c(cc1OC)CC(=O)N(CCCN(C)CC1Cc3cc(OC)c(OC)cc31)CC2.Cl (stereo not drawn)
NF-kB SEAP reporter activity [1, 4]: 0.885
NF-kB SEAP reporter activity [1, 5]: 0.951

CS(=O)(=O)N1CCN(Cc2cc3nc(-c4cccc5[nH]ncc45)nc(N4CCOCC4)c3s2)CC1 (library stock concentration (final ~1000-fold dilution): 10 mM)
NF-kB SEAP reporter activity ([2]; agonist: LPS (TLR4) 0.1 ug/mL): 1.87
NF-kB SEAP reporter activity [2, 6]: 0.247
NF-kB SEAP reporter activity [2, 7]: 1.02
NF-kB SEAP reporter activity [2, 8]: 0.72

CS(=O)(=O)N1CCN(Cc2cc3nc(-c4cccc5[nH]ncc45)nc(N4CCOCC4)c3s2)CC1
NF-kB SEAP reporter activity [1, 4]: 1.77
NF-kB SEAP reporter activity [1, 5]: 1.75

CCOC(=O)NC1CCC2C(C1)CC1C(=O)OC(C)C1C2/C=C/c1ccc(-c2cccc(F)c2)cn1 (stereo not drawn)
NF-kB SEAP reporter activity [1, 4]: 0.145
NF-kB SEAP reporter activity [1, 5]: 0.289
